Shiga inhibitor: blocks Shiga toxin action in Vero cells. 9.2% of 290,000 active. inhibition, % at 38.7 µM. Vero cells, Shiga toxin protein synthesis inhibition reporter. AID 2315; in the data active = inhibition mostly above about 28%, no sharp cut-off; inactive = mostly below about 43%
Cycloheximide cs: counter-screen hit for Shiga toxin inhibitors, cycloheximide; cell reporter, cycloheximide protein synthesis inhibition counterscreen; max response, %; 12% of 300,000 active; AID 2314; in the data active = max response mostly above about 13%, no sharp cut-off; inactive = mostly below about 14%; also: read at 38.3 µM for the half of the compounds with a filed dose
NS1 inh: blocks influenza NS1 protein function; Potency, µM (highest dose often 46.1 µM); 0.4% of 270,000 active; AID 2326; calls by dose curve; also: actives are rising curves; nearly all actives have a fitted effect of over 50% in size
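In this qHTS, NS1 from influenza A is expressed in budding yeast, where it slows growth. Cells are switched from glucose to 2% galactose medium (pH 6.0, -URA), treated with compound, and growth recovery is read at OD600.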
SARS PLpro yeast: blocks SARS-CoV papain-like protease in a yeast assay | S. cerevisiae expressing SARS-CoV PLpro, growth rescue | 0.19% of 330,000 active | Potency, µM (top dose mostly 32.9 µM), actives largely listed as activators; calls by dose curve; also: nearly all actives have a fitted effect of over 55% in size
Pf growth 48h: inhibits P. falciparum growth in the first generation, 48 h. Potency, µM (series often up to 28.7 µM), most hits filed as inhibitors. 5.9% of 310,000 active. AID 504832. P. falciparum luciferase growth in erythrocytes, 48 h
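Compounds are pin-transferred into medium, infected erythrocytes (2% hematocrit, 0.1% parasitemia final) are added, and plates sit one parasite generation at 37 C in 5% CO2. Detection reagent is then added and luminescence measured.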
Pf growth 96h: inhibits malaria parasite growth, 96 h. P. falciparum luciferase reporter growth, 96 h. Potency, µM (doses to about 28.7 µM), usual class: inhibitors. 6.9% of 320,000 active. AID 504834
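Erythrocytes infected with luciferase-expressing P. falciparum were dispensed at 2% hematocrit and 0.05% parasitemia (final), then incubated with compounds 96 hours at 37 C in 5% CO2. Luminescence after detection reagent addition reported growth.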
Of the large screens only hits and unclear results are named; the others gave an inactive call. In the library only some 21% were active in any assay of this set; here they are far more common. Unless noted, calls follow the shape of the dose curve; as a rule, active = well fitted inhibition curve with a large enough effect; inconclusive = small, poorly fitted or top-dose-only effect, or another doubt; inactive = no such curve, though single readings can be large or run the other way.

CCOc1cc(C(=O)OCC(=O)c2cc(C)n(CC3CCCO3)c2C)ccc1OCC(=O)N1CCOCC1 (stereo unspecified)	Shiga inhibitor 53.2, Cycloheximide cs 31.6 (no result: NS1 inh)
CCOc1ccc(NC(=O)c2csc3c2CCCC3)cc1	Cycloheximide cs 36
C/C(=N\Nc1nccnc1Cl)c1ccc(F)cc1	Shiga inhibitor 84.9, Cycloheximide cs 33.1
O=C(Cc1ccccc1)NC(NC(=S)Nc1cc(Cl)ccc1Cl)C(Cl)(Cl)Cl (stereo unspecified)	Pf growth 48h inconclusive
CCCCCc1cc(=O)oc2c(C(CCN3CCN(c4ccccc4)CC3)c3ccc(N(C)C)cc3)c(OC)cc(OC)c12 (stereo unspecified)	Pf growth 48h inconclusive, Pf growth 96h inconclusive
COc1ccc(C2CC(C(F)(F)F)n3nc(CO)c(Cl)c3N2)cc1OC (stereo unspecified)	Pf growth 96h 7.38µM
Cc1cc(CN(C)C(=O)c2ccc3nc(Cc4ccccc4F)oc3c2)on1	Shiga inhibitor 75, Cycloheximide cs 46, Pf growth 96h inconclusive
COc1ccc(/C(N)=N/OC(=O)Cc2ccc(C)cc2)cc1OC	Cycloheximide cs 15.4
CCc1nnc(NC(=O)c2n[nH]c(=O)c3ccccc23)s1	none
COc1ccc(C(=O)N/C(=C\c2ccco2)C(=O)NCc2cccnc2)cc1	Pf growth 96h 1.2µM
CCOC(=O)C1CCN(C(=O)Nc2ccc3c(c2)nc(C)n3C)CC1	Shiga inhibitor 53.4, Cycloheximide cs 49.1, Pf growth 96h inconclusive
O=S(=O)(c1ccc(Cl)cc1)n1nnc2ccccc21	none
CCCCC(=O)Nc1cnc(NC(=O)c2cccs2)cc1C	Cycloheximide cs 31.1 (no result: Shiga inhibitor)
CCN(CC)C(=O)c1sc2nc(-c3ccc(OC)cc3)cn2c1C	Shiga inhibitor 77, Cycloheximide cs 38, Pf growth 96h inconclusive
CCc1ccc2nc3n[nH]c(N)c3cc2c1	Shiga inhibitor 75, Cycloheximide cs 45
Cc1ccc(SCCNC(=O)c2ccc(C)c(S(=O)(=O)Nc3cccc(C)c3)c2)cc1	Pf growth 48h inconclusive, Pf growth 96h inconclusive
Cc1nn(Cc2ccccc2)c(Cl)c1C(=O)NCCc1ccc(Cl)cc1	Cycloheximide cs 13.8, Pf growth 48h inconclusive, Pf growth 96h inconclusive
O=C(CCc1ccc(CCC(=O)c2cccs2)s1)c1cccs1	Shiga inhibitor 52.7, Cycloheximide cs 22.1
N/C(COc1ccc(Cl)cc1)=N\NS(=O)(=O)c1ccccc1	none
O=C(NNC(=O)c1csc(N2CCOCC2)n1)c1ccc(=O)[nH]c1	none (no result: Shiga inhibitor, Cycloheximide cs, NS1 inh)
COc1cc(OC)cc(-c2nnc(SCC(=O)N3CCCCC3)o2)c1	none
COc1ccc(CNC(=S)Nc2ccccc2C)cc1	SARS PLpro yeast inconclusive (no result: Pf growth 96h)
N/C(CCS(=O)(=O)c1ccc(Cl)cc1)=N\OC(=O)c1ccccc1C(F)(F)F	Pf growth 48h 3.7µM, Pf growth 96h 9.3µM
CC(C)Cn1c(N)c(C=O)c(=O)[nH]c1=O	none (no result: NS1 inh)
COc1ccc(C(=O)Nc2cc(Cl)ccc2-n2cncn2)c(OC)c1OC	Pf growth 48h inconclusive, Pf growth 96h inconclusive (no result: Shiga inhibitor, Cycloheximide cs, NS1 inh)
Clc1ccc(-n2nnc(-c3cccnc3)n2)cc1Cl	Shiga inhibitor 40.9, Cycloheximide cs 41.0
CC(C)Oc1cc(O)c2c(=O)c(-c3ccc(O)cc3)coc2c1	Shiga inhibitor 82.0, Cycloheximide cs 30.3, Pf growth 96h 2.94µM
COc1ccccc1Nc1nc(-c2cccc([N+](=O)[O-])c2)cs1	Cycloheximide cs 46.7
Cc1cc(C(=O)CSc2nc3ccccc3[nH]2)c(C)n1Cc1ccco1	Shiga inhibitor 78, Cycloheximide cs 84
O=C(Nc1ccc(Cl)cc1)OCc1cc(-c2ccccc2Cl)on1	none
CC(C)(C)[C@@H]1C=C(C(=O)N2CCN(Cc3ccccc3)CC2)O[C@H](OCc2ccc(CO)cc2)C1	Pf growth 48h inconclusive, Pf growth 96h 15µM
O=C(N/N=C1/SCC(=O)N1Cc1ccco1)c1ccccc1F	none
O=C(CNCc1ccc(Cl)cc1)Nc1ccc(C(=O)N2CCCCC2)cc1	Pf growth 48h inconclusive
CC(=O)c1cc(C(=O)c2ccccc2)sc1Nc1ccccc1	Shiga inhibitor 61.2, Cycloheximide cs 48.2
O=C(O)c1cccc(C(=O)O)c1S(=O)Cc1ccccc1 (stereo unspecified)	none (no result: Shiga inhibitor, Cycloheximide cs, SARS PLpro yeast, Pf growth 48h, Pf growth 96h)
COC(=O)c1cccc(C23CC4(C2)[C@H](CN(Cc2ccc(C(F)(F)F)cc2)[C@@H]4c2ccccc2)C3c2ccc(C(F)(F)F)cc2)c1 (stereo partly specified)	Pf growth 48h 10µM, Pf growth 96h inconclusive
Cc1cccc(C)c1NC(=S)/C(=C(\[O-])c1cccs1)[n+]1ccccc1	none
COc1ccc(NC(=O)O/N=C/c2ccc(Br)cc2)cc1	none
Cc1ccc(C(=O)OCC(=O)N2C(C)CCCC2C)cc1S(=O)(=O)N1CCOCC1 (stereo unspecified)	none (no result: Shiga inhibitor, Cycloheximide cs, NS1 inh)
CSCCC(NC(=O)c1ccccc1)C(=O)N1CC(C)OC(C)C1 (stereo unspecified)	none (no result: Shiga inhibitor, Cycloheximide cs, NS1 inh)
COCCNC(=O)CSCc1cc(C)cc(C)c1	Pf growth 96h inconclusive (no result: NS1 inh)
Clc1ccc2[nH]c3c(NCCN4CCOCC4)ncnc3c2c1	Pf growth 48h 3.7µM
CCCCOc1ccc(C(=O)N2CCC(C)CC2)cc1	none (no result: Pf growth 96h)
Nc1cc(=O)[nH]c2nnc(SCC(=O)Nc3cccc4ccccc34)n12	Pf growth 96h 7.4µM
Fc1ccc(C2Nc3cccc4cccc(c34)N2)cc1	Pf growth 48h inconclusive
COc1ccc(-c2sc(Nc3ccccc3)n[n+]2-c2ccc(F)cc2)c(C)c1C	Pf growth 48h inconclusive, Pf growth 96h 10.4µM
c1ccc2c(c1)[nH]c1c(N3CCCC3)ncnc12	Pf growth 48h inconclusive, Pf growth 96h 2.6µM
COc1ccc(CCNC(=O)CSc2nnc(-c3ccccc3)o2)cc1OC	none
N#Cc1c(NC(=O)CSc2ncc(-c3ccccc3)n2CC2CCCO2)sc2c1CCCC2 (stereo unspecified)	Pf growth 48h inconclusive
N/C(=N\NS(=O)(=O)c1cc(C(F)(F)F)cc(C(F)(F)F)c1)c1ccccn1	none
CC(=O)Nc1ccc(CN2CCC(CO)(CCOc3ccccc3)CC2)cc1	Pf growth 96h inconclusive
CCCCCn1nnc2c(=O)oc3ccccc3c21	none
CC(C)(C)NC(=O)C(c1ccncc1)N(Cc1cccs1)C(=O)Cn1nnc(-c2cccs2)n1 (stereo unspecified)	Pf growth 48h 2.9µM, Pf growth 96h inconclusive
Clc1ccc2c(NCCNc3ccnc4cc(Cl)ccc34)ccnc2c1	none (no result: Shiga inhibitor, Cycloheximide cs, SARS PLpro yeast, Pf growth 48h, Pf growth 96h)
CCSc1nnc(NC(=O)CSc2nc3c(c(=O)n2C)SC(C)C3)s1 (stereo unspecified)	Pf growth 48h 12µM
CCN(CC)C(=O)Nc1cnc2ccccc2c1	Cycloheximide cs 18, Pf growth 96h 2.3µM
COc1cc(/C=N/NC(=O)c2cc(-c3ccccc3)nc3ccccc23)cc(OC)c1O	Pf growth 96h inconclusive (no result: Shiga inhibitor)
Cc1ccc(S(=O)(=O)N2CCN(c3ccccc3)CC2)cc1C(N)=O	Pf growth 96h 13.1µM (no result: NS1 inh)

Screening results from PubChem BioAssay.
